AMA1-RON2 inh = inhibitors of Plasmodium falciparum AMA1-RON2 interaction; AlphaScreen AMA1-biotinylated RON2 peptide binding; Potency, µM (highest dose often 58.2 µM), for the others: at the highest dose activity change, negative = inhibition, usual class: inhibitors; 0.2% of 360,000 active;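 further: potency means the concentration at half of the fitted maximal effect; 0% = vehicle wells and -100% = peptide control; nearly all actives have a fitted effect of over 45% in size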
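AMA1 (3D7) with his tag at 25 nM final met compounds first, then biotinylated RON2 peptide at 25 nM; detection used donor plus acceptor beads, 10 µg/mL apiece, read by AlphaScreen after 30 min at room temperature.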
AmpC inh no detg = AmpC beta-lactamase inhibition without detergent; AmpC nitrocefin hydrolysis, absorbance 480 nm, 0.0001% Triton; Potency, µM (series often up to 57.1 µM), without a hit: top-dose activity change, negative = inhibition, hits mostly inhibitors; 0.52% of 330,000 active; P00811;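 further: potency means the concentration at half of the fitted maximal effect; plate controls were no compound for no effect and no enzyme for full effect; nearly all actives have a fitted effect of over 20% in size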
Target sequence (P00811 whole entry, looked up): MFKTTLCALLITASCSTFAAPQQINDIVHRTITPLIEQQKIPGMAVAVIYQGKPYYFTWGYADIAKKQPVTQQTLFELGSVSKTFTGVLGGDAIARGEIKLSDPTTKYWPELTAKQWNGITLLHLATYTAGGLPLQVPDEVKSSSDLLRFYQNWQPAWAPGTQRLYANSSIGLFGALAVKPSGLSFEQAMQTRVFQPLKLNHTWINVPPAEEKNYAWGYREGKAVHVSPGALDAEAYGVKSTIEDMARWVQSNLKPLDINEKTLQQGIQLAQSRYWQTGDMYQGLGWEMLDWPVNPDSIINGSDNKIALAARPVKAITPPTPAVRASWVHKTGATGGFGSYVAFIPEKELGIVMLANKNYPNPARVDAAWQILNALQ
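20 mM phosphate pH 7.0 + 0.01% (detergent screen) or 0.0001% Triton X-100; 5.3 nM AmpC reagent; cpd preinc 15 min RT; nitrocefin (800 uM stock) to start; A480 q20 s × 4 min; Activity was normalised to no-enzyme and no-compound control wells.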
Shiga toxin inh = Shiga toxin inhibition; inhibition, % at 38.7 µM; Vero cells, Shiga toxin protein synthesis inhibition reporter; AID 2315; 9.2% of 290,000 active; in the data active means inhibition mostly above about 28%, no sharp cut-off; inactive means mostly below about 43%; further: 0% is about no effect
Cycloheximide cs = affects cycloheximide protein synthesis inhibition readout, counter-screen; cell reporter, cycloheximide protein synthesis inhibition counterscreen; max response, %; 12% of 300,000 active; in the data active means max response mostly above about 13%, no sharp cut-off; inactive means mostly below about 14%; further: read at 38.3 µM for the half of the compounds with a filed dose; 0% is about no effect
SARS PLpro yeast = inhibitors of SARS-CoV papain-like protease in yeast. Potency, µM (top dose mostly 32.9 µM), for inactives: at the top dose activity, positive = growth rescue, usual class: activators. S. cerevisiae expressing SARS-CoV PLpro, growth rescue. 0.19% of 330,000 active. AID 485353; calls by dose curve; further: potency means the concentration at half of the fitted maximal effect; 0% is about no effect; nearly all actives have a fitted effect of over 55% in size
AmpC inh detg = inhibitors of E. coli AmpC beta-lactamase with detergent; P00811; AmpC hydrolysis of nitrocefin, absorbance 480 nm, 0.01% Triton; Potency, µM (series often up to 114 µM), inactives show at the highest dose activity change, negative = inhibition, actives largely listed as inhibitors; 0.041% of 370,000 active;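 further: potency means the concentration at half of the fitted maximal effect; 0% = no-compound wells and -100% = no-enzyme wells; nearly all actives have a fitted effect of over 25% in size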
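20 mM phosphate pH 7.0 + 0.01% (detergent screen) or 0.0001% Triton X-100; 5.3 nM AmpC reagent; cpd preinc 15 min RT; nitrocefin (800 uM stock) to start; A480 q20 s × 4 min; Activity was normalised to no-enzyme and no-compound control wells.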
An asterisk follows results filed as active; [ ] = another dose, or the depositor's remark. This excerpt belongs to a sample that is enriched for hits. Unless noted, the call rests on the fitted dose curve; in most records, active means well fitted curve in the direction sought with a large enough effect; inconclusive means small, poorly fitted or top-dose-only effect, or another doubt; inactive means no such curve, though single readings can be large; an effect the other way counts as inactive or inconclusive.

For CC(=O)Nc1cccc(N/C=C(\C=O)c2nc3ccccc3o2)c1 the results were AMA1-RON2 inh 36%, AmpC inh no detg 28%, Shiga toxin inh 36*, Cycloheximide cs 29*, SARS PLpro yeast 8% and AmpC inh detg -9%.
For O=S(=O)(c1ccc(Cl)cc1)N1CCC(O)(CN2CCN(Cc3ccccc3)CC2)CC1 the results were AMA1-RON2 inh -2%, AmpC inh no detg 121%, Shiga toxin inh -3, Cycloheximide cs 8, SARS PLpro yeast 0% and AmpC inh detg -3%.
For CSc1nc(C)cc(SCC(=O)Nc2ccccc2)n1 the results were AMA1-RON2 inh -2%, AmpC inh no detg -13%, Shiga toxin inh 50, Cycloheximide cs 7, SARS PLpro yeast 1% and AmpC inh detg -8%.
For COc1cc(N=c2ssnc2Cl)cc(OC)c1 the results were AMA1-RON2 inh 3%, AmpC inh no detg -15%, Shiga toxin inh 14, Cycloheximide cs -1, SARS PLpro yeast -20% and AmpC inh detg -2%.
COc1ccccc1CC(=O)Nc1ccc(-c2noc(COc3ccc(Br)cc3)n2)cc1 was read as AMA1-RON2 inh 2%, AmpC inh no detg -22%, Shiga toxin inh -14, Cycloheximide cs 3, SARS PLpro yeast -8% and AmpC inh detg -1%.
For CCCn1cc(NC(=O)C2CC(c3cccc(Br)c3)=NO2)cn1 (centres undefined) the results were AMA1-RON2 inh 24%, AmpC inh no detg -5%, Shiga toxin inh -9, Cycloheximide cs 2, SARS PLpro yeast 2% and AmpC inh detg -3%.
`O=C(N/N=C/c1ccc(-c2ccccc2)o1)c1ccccc1O` gave AMA1-RON2 inh 54%, AmpC inh no detg -34%, Shiga toxin inh 40*, Cycloheximide cs 16, SARS PLpro yeast -2% and AmpC inh detg -9%.
C/C(=N\NC(=O)c1ccc(NS(=O)(=O)c2cccs2)cc1)c1cccs1 was read as AMA1-RON2 inh 14%, AmpC inh no detg -34%, Shiga toxin inh 15, Cycloheximide cs 17, SARS PLpro yeast -1% and AmpC inh detg inconclusive.
Screening Cc1ccc(NC(=S)NCCc2ccccc2)nc1 returned AMA1-RON2 inh 36%, AmpC inh no detg -26%, Shiga toxin inh 76*, Cycloheximide cs 25*, SARS PLpro yeast 0% and AmpC inh detg -5%.
O=C(COC(=O)c1ccc(Cl)nc1)Nc1ccc2c(c1)CCC2 was read as AMA1-RON2 inh 8%, AmpC inh no detg -30% and SARS PLpro yeast 4%.
`O=C(O)c1ccc(/C=N/Nc2ccc(F)cc2F)cc1` gave AMA1-RON2 inh -5%, AmpC inh no detg -21%, Shiga toxin inh 131*, Cycloheximide cs 40*, SARS PLpro yeast -1% and AmpC inh detg -14%.
For O=C(c1cc(COc2ccc(F)cc2Cl)on1)N1CCc2ccccc2C1 the results were AMA1-RON2 inh 10%, AmpC inh no detg -34%, Shiga toxin inh -6, Cycloheximide cs 1, SARS PLpro yeast 0% and AmpC inh detg 2%.
N/C(=N\OC(=O)Cc1ccc(Cl)cc1)c1ccncc1 was read as AMA1-RON2 inh -2%, AmpC inh no detg -3%, Shiga toxin inh 28, Cycloheximide cs -2, SARS PLpro yeast -1% and AmpC inh detg 1%.
Screening S=C(c1ccc(-c2ccc(Cl)cc2)o1)N1CCCCC1 returned AMA1-RON2 inh inconclusive, AmpC inh no detg -43%, Shiga toxin inh 95*, Cycloheximide cs 39*, SARS PLpro yeast -11% and AmpC inh detg inconclusive.
For O=C(Nc1nnc(S(=O)(=O)N2CCOCC2)s1)c1ccccc1Br the results were AMA1-RON2 inh 4%, AmpC inh no detg -23%, Shiga toxin inh 7, Cycloheximide cs -3, SARS PLpro yeast -1% and AmpC inh detg -12%.
For N/C(=N/OC(=O)c1cccc([N+](=O)[O-])c1)c1cccc([N+](=O)[O-])c1 the results were AMA1-RON2 inh -20%, AmpC inh no detg -9%, Shiga toxin inh 25, Cycloheximide cs -6, SARS PLpro yeast 0% and AmpC inh detg 3%.
COc1ccc(O)c(C(=O)c2cc(C(=O)NCCc3ccccc3)c(=O)n(CCc3ccccc3)c2)c1 was read as AMA1-RON2 inh -24%, AmpC inh no detg -49%, Shiga toxin inh 19, Cycloheximide cs 32*, SARS PLpro yeast 24% and AmpC inh detg 4%.
Cc1cnc(C(=O)Nc2ccc(F)cc2)cn1 was read as AMA1-RON2 inh -5%, AmpC inh no detg -18%, Shiga toxin inh 99*, Cycloheximide cs 53*, SARS PLpro yeast 1% and AmpC inh detg inconclusive.
Screening Cc1ccc(CNc2nc3ccccc3s2)s1 returned AMA1-RON2 inh -4%, AmpC inh no detg -17%, Shiga toxin inh -31, Cycloheximide cs -3, SARS PLpro yeast -6% and AmpC inh detg 6%.
For CCOc1ccccc1NC(=O)c1c(NC(=O)CCC(=O)O)sc2c1CCCCC2 the results were AMA1-RON2 inh -5%, AmpC inh no detg -6%, Shiga toxin inh 6, Cycloheximide cs 6, SARS PLpro yeast -1% and AmpC inh detg 4%.
Cc1cc(C(=O)NCCN2C(=O)S/C(=C\c3cccs3)C2=O)ccc1[N+](=O)[O-] was read as AMA1-RON2 inh -1%, AmpC inh no detg -21%, Shiga toxin inh 4, Cycloheximide cs 4, SARS PLpro yeast -13% and AmpC inh detg 6%.
S=C(NCc1ccc2c(c1)OCO2)Nc1ccc(-c2nc3ccccc3[nH]2)cc1 was read as AMA1-RON2 inh -8%, AmpC inh no detg -39%, Shiga toxin inh 62*, Cycloheximide cs 32*, SARS PLpro yeast -1% and AmpC inh detg -4%.
Screening CC(=O)Nc1ccc(-c2nc3c(C)cccc3[nH]2)cc1 returned AMA1-RON2 inh 3%, AmpC inh no detg -14%, Shiga toxin inh 110*, Cycloheximide cs 45*, SARS PLpro yeast -4% and AmpC inh detg -9%.
CCOC(=O)NC(=O)CSc1nc(-c2ccc(C)c(C)c2)cn1-c1ccccc1 was read as AMA1-RON2 inh -8%, AmpC inh no detg -32%, Shiga toxin inh 131*, Cycloheximide cs 63*, SARS PLpro yeast -34% and AmpC inh detg 1%.
`Cc1ccsc1CN1CCc2nc(N3CCN(c4ccccc4F)CC3)ncc2C1` gave AmpC inh detg 11%.
CN1C(=O)/C(=C/C=C2\SCCN2C)SC1=S was read as AmpC inh no detg -19%, Shiga toxin inh 82*, Cycloheximide cs 58*, SARS PLpro yeast -1% and AmpC inh detg inconclusive.
For COc1ccccc1CNc1ccc2c(c1)CCC2 the results were AMA1-RON2 inh -9%, AmpC inh no detg -31%, Cycloheximide cs 32*, SARS PLpro yeast -6% and AmpC inh detg -15%.
`O=C(NNc1nc2c(F)cccc2s1)C1=COCCO1` gave AMA1-RON2 inh 82%, AmpC inh no detg -12%, Shiga toxin inh 15, Cycloheximide cs 9, SARS PLpro yeast 0% and AmpC inh detg -13%.

Assay outcomes (PubChem BioAssay)
